Laboratory results taken from the supplement of paper PMC6555819.

Tests used:
Experiment in all cases: PBM binding z-score (relative to random genomic background probes); higher = stronger binding; sequences stand for … in GC…GCGATTGACAGCGTAGAATGAAGG
[1] = system: FXR:RXRa (NR concentration 270 nM, RXRa partner concentration 90 nM)
In short: (§1)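 Binding z-scores were set against random background probes. The data came from custom Agilent 4×180K protein-binding microarrays carrying double-stranded probes with 34-nt variable regions, incubated 1 h with ligand-free nuclear receptor dimers. Partner-specific antibodies detected binding, and scanned fluorescence was regression-normalized.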

[2] = system: LXRa:RXRa (NR concentration 270 nM, RXRa partner concentration 90 nM)
In short: as §1

[3] = system: LXRa homodimer (NR concentration 270 nM)
In short: as §1

[4] = system: LXRb:RXRa (NR concentration 270 nM, RXRa partner concentration 90 nM)
In short: as §1

[5] = system: LXRb homodimer (NR concentration 270 nM)
In short: as §1

[6] = system: PPARa:RXRa (NR concentration 270 nM, RXRa partner concentration 90 nM)
In short: as §1

[7] = system: PPARg:RXRa (NR concentration 180 nM, RXRa partner concentration 90 nM)
In short: as §1

[8] = system: PPARg:RXRa 270nM:90nM, anti-RXR (NR concentration 270 nM, RXRa partner concentration 90 nM)
In short: as §1

[9] = system: PPARg:RXRa 30nM:10nM, anti-RXR (NR concentration 30 nM, RXRa partner concentration 10 nM)
In short: as §1

[10] = system: PPARg:RXRa 90nM:30nM, anti-RXR (NR concentration 90 nM, RXRa partner concentration 30 nM)
In short: as §1

[11] = system: PPARg:RXRa DBDmut IVT, anti-RXR (DBD mutation: RXRa K156A/R161A, NR concentration 270 nM, RXRa partner concentration 90 nM)
In short: as §1

[12] = system: PPARg:RXRa IVT, anti-PPARg (NR concentration 270 nM, RXRa partner concentration 90 nM)
In short: as §1

[13] = system: PPARg DBDmut:RXRa IVT, anti-PPARg (DBD mutation: PPARg1 K132A/R137A, NR concentration 270 nM, RXRa partner concentration 90 nM)
In short: as §1

[14] = system: PPARg DBDmut IVT, anti-PPARg (DBD mutation: PPARg1 K132A/R137A, NR concentration 270 nM)
In short: as §1

[15] = system: PPARg homodimer (NR concentration 180 nM)
In short: as §1

[16] = system: PXR:RXRa (NR concentration 270 nM, RXRa partner concentration 90 nM)
In short: as §1

[17] = system: PXR homodimer (NR concentration 270 nM)
In short: as §1

[18] = system: RARa:RXR (NR concentration 270 nM, RXRa partner concentration 90 nM)
In short: as §1

[19] = system: RARa homodimer (NR concentration 270 nM)
In short: as §1

[20] = system: RARb:RXRa (NR concentration 270 nM, RXRa partner concentration 90 nM)
In short: as §1

Sequence	PBM binding z-score [1]	PBM binding z-score [2]	PBM binding z-score [3]	PBM binding z-score [4]	PBM binding z-score [5]	PBM binding z-score [6]	PBM binding z-score [7]	PBM binding z-score [8]	PBM binding z-score [9]	PBM binding z-score [10]	PBM binding z-score [11]	PBM binding z-score [12]	PBM binding z-score [13]	PBM binding z-score [14]	PBM binding z-score [15]	PBM binding z-score [16]	PBM binding z-score [17]	PBM binding z-score [18]	PBM binding z-score [19]	PBM binding z-score [20]
CCTTACGGGTCACAAGGTTATAGCACGACGAGCG	5.77	4.34	0.422	3.65	0.114	5.46	5.45	5.85	2.52	4.65	3.76	4.65	0.482	0.244	2.41	3.87	0.686	4.98	1.2	4.15
ATCTCTAGGTAAGTCTCAGTTCAGTGAAGAACGC	0.588	0.489	0.754	0.383	1.26	0.246	-0.297	0.387	0.236	0.632	1.77	1.38	1.04	1.5	1.22	1.23	2.14	0.749	1.44	0.564
ATACCAAGGTGATCGAGAGGTCGTTGATACTAAC	1.97	1.51	0.71	1.37	0.0291	1.72	0.979	1	0.238	0.545	0.406	1.39	0.441	0.884	1.08	2.91	1.12	2.04	0.692	1.56
TCTTGTAGATTAAGCAGGTTAAGAAAGCCTGAGT	0.514	0.349	-0.181	0.403	-0.31	0.868	-0.488	1.37	2.84	2.08	1.64	0.902	0.0777	0.04	-0.0749	0.401	0.0794	0.419	0.0226	0.106
CATACAGGGTCAGCAAGGCCAGAGTAGGGACGGC	4.73	3.36	-0.0417	2.23	-0.0671	4.51	3.47	3.27	0.536	2.04	1.19	2.54	0.587	0.984	1.18	2.66	0.241	3.24	0.341	4.25
TCTCGGAGTACACGAAAGGTCAGAGCTCGACATC	2.31	3.69	2.03	3.2	-0.426	3.55	1.78	3.53	2.52	3.11	1.42	1.77	0.689	0.21	1.29	4	-0.3	4.04	-0.148	3.79
CCGACTGAGGCAGAAAGGTTACCATACCATCCGG	0.495	0.563	0.0475	0.877	-0.972	1.82	1.05	1.42	0.27	0.899	-0.0384	-0.0549	-1.78	-0.731	0.893	0.855	-0.109	1.69	0.393	1.62
CAAACTAGGTCACAGAGGTCACAGTCCGTGCGTA	6.73	6.02	6.09	5.37	1.35	6.43	10.1	8.04	6.43	8.12	8.75	9.01	2.8	2.69	5.83	6.57	9.23	7.15	2.78	5.35
TCTAGTTGGTCACGGAGGTCACACAAGACGGGTA	3.16	3.39	2.41	3.46	0.597	3.99	3.49	4.05	3.51	3.75	2.31	4.34	0.505	0.71	2.71	4.55	1.16	4.17	1.37	3.87
AGTCAAACTTCATCTAGGTAACGTAAGATATGCT	-0.0376	-0.223	-0.295	0.127	0.1	-0.0609	0.882	0.333	0.414	0.33	0.952	1.7	1.48	0.721	-0.505	-0.365	0.02	-0.125	0.222	0.212
CCTGCTAGGTCAATGGTGAGCTAAAGCAGCTCGC	2.56	1.58	-0.54	0.808	-0.0982	2.57	2.46	2.99	1.2	2.5	4.2	3.22	-0.736	-0.744	0.822	0.37	-0.961	1.09	-0.333	3.51
TCATACAGGTAAATGCTAGGTGAAAGTCCGATCT	0.695	0.892	0.122	0.729	0.432	1.07	0.609	2.04	3.75	2.83	2.68	1.46	0.656	0.391	0.443	0.585	0.0342	0.804	0.732	0.542
TCATATAGGTAAACAGGTGCAAGTCCGTAAGTTA	0.886	1	0.433	1.02	-0.121	1.65	1.1	2.53	3.85	3.12	4.3	2.74	0.88	1.48	1.13	1.33	0.685	1.34	1.57	0.765
CCTGCTAGGTCAATGGTCAGCTGAAGCAGCTCGC	3.06	2.17	-0.221	1.45	-0.203	3.22	4.4	5.35	2.69	4.92	4.48	4.13	0.258	-0.168	1.14	0.872	-0.578	1.71	-0.46	3.85
TGATATAGGTAATACAGGTGAAAGTCGGCATCTA	0.306	0.701	0.521	0.418	0.00189	2.16	2.39	2.3	1.33	2.05	4.32	4.45	1.57	1.13	1.38	0.409	0.476	0.69	0.77	0.624
